# From paper PMC5540273 (PLoS ONE, 2017)
# Test system: T1, MEK2
# T1 construct: gene MAP2K2
# Details: concentration: 1 μM, replicates: in singlicate; n = 1
# 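Note: KINOMEscan kinase panel screen.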
row,Structure (SMILES),%Inh [%]
1,CCn1c(-c2cccnc2O)nc2cnccc21 [SB-736715],0
2,Cl.Oc1ccc(-c2nc(-c3ccccc3)[nH]c2-c2ccncc2)cc1 [SB-428218],0
3,CC(=O)Nc1nc2cnc(Nc3cc(NC(=O)c4cccc(CCC#N)c4)ccc3C)nc2s1,0
4,O=S(=O)(c1ccc(-c2ccnc3[nH]ccc23)cc1)N1CCCC1 [GSK846226],22
5,CN1C(=O)C(Nc2ccc(Cl)c(C(=O)O)c2)=C(c2ccc(Cl)cc2)C1=O [SB-404290],21
6,Fc1cc(Cl)ccc1Nc1ccnc2cc(I)ccc12 [GW551191],0
7,O=c1cc(N2CCOCC2)nc2n(Cc3cccc(Cl)c3Cl)ccn12 [GSK2286295],0
8,Cn1ccc2ncnc(Oc3ccc(NC(=O)Nc4ccccc4)cc3)c21,20
9,COc1cc(Nc2nccc(N3CCC(NC(=O)Nc4cc(C)ccc4C)C3)n2)cc(OC)c1OC (stereo not drawn) [GSK1379762],0
10,CC(C)(C)c1ccc(C(=O)Nc2cn3cc(Cl)ccc3n2)cc1,24
11,COc1ccccc1CNC(=O)c1cc(C(=O)c2ccccc2C)c[nH]1 [GSK364507],0
12,O=C(O)COc1ncnc2cc(-c3ccc4[nH]ncc4c3)sc12,7
13,CS(=O)(=O)c1ccc(-c2nc3n(c2-c2ccncc2)CCC3)cc1 [SKF-105942],0
14,Cc1c(Cn2ccn3c(=O)cc(N4CCOCC4)nc23)cccc1C(F)(F)F [GSK2289044],0
15,O=C(Nc1n[nH]c2cc(-c3cccc(F)c3F)ccc12)C1CC1 [SB-733894],11
16,Cc1csc(-c2nc(Nc3ccncc3)c3ccccc3n2)n1 [GW869640],17
17,Cl.NC(=O)c1cccc(Nc2nccc(Nc3ccc(Oc4cccc(Cl)c4)c(Cl)c3)n2)c1 [GW659008],14
18,O=C1NC(=O)C(N2CCc3ccccc32)=C1c1ccccc1Cl [SB-373598],0

row,Structure (SMILES),%Inh [%]
1,COC(=O)c1c(-c2ccccc2)c2cc(C(=O)O)ccc2c(=O)n1Cc1ccccc1,10
2,Cc1cc(-c2ccc3c(c2)CC[C@@H](N[C@@H](C)c2ccccc2)C3)cnc1N.Cl [GW412617],12
3,Nc1ncnc2[nH]c(-c3ccccc3)nc12 [AH5015],0
4,O=C(Nc1n[nH]c2nc(-c3nccs3)c(Br)cc12)C1CC1 [SB-742251],0
5,Cc1ccccc1-n1cnc2c(N)ncnc21 [SKF-97510],0
6,Clc1cc(Cl)cc(Nc2ccnc(Nc3cc(Cl)cc(Cl)c3)n2)c1 [GSK175726],0
7,Cn1ccc2ncnc(Oc3ccc(Nc4nc5ccccc5[nH]4)cc3)c21,0
8,CCCc1ccc(S(=O)(=O)NC2CCN(c3ccnc(Nc4ccc(F)cc4)n3)C2)cc1 (stereo not drawn) [GSK1379715],0
9,COc1cc2nccc(Nc3ccc(NC(=O)c4ccc(C)cc4)c(O)c3)c2cc1OC.Cl [GW440132],0
10,CCn1c(-c2ccccn2)nc2cnccc21 [SB-736398],0
11,Cl.O=C(Nc1cccc(-c2nn3ncccc3c2-c2ccnc(Nc3cccnc3)n2)c1)c1c(F)cccc1F [GSK312879],9
12,Cc1ccc(NC(=O)Nc2cccc(Cl)c2)cc1-c1ccc(C(=O)Nc2ccncc2)cc1 [GSK1398468],0
13,O=C(Nc1ccc2c(c1)OCO2)NC1CCN(c2ccnc(Nc3ccc(F)cc3)n2)C1 (stereo not drawn) [GSK1379724],0
14,COc1ccc(Nc2nccc(NCCNC(=O)Nc3ccccc3F)n2)cc1 [GSK1379901],8
15,COc1ccc(Nc2nccc(-c3cccc(NC(=O)c4cc5cc(F)ccc5[nH]4)c3)n2)cc1 [GSK1229782],0
16,Cc1cc(N2Cc3ccccc3C2)nc(Nc2ccc(S(=O)(=O)N3CCOCC3)cc2)n1.Cl [GSK1669917],0
17,COc1ccc(CNC(=O)NC2CCN(c3ccnc(Nc4cc(OC)c(OC)c(OC)c4)n3)C2)cc1 (stereo not drawn) [GSK1379748],0
18,Cc1ccc(-c2cc(-c3c[nH]nc3-c3ccccn3)ccn2)cc1 [GW684088],0
